Assay outcomes from PubChem.
EPAC1 agonist – agonists of human EPAC1 | 360,000 tested, 0.073% active | O95398 | EPAC1 agonist qHTS, biochemical assay; response scale: 100% = response to 6.5 mM cAMP | Potency, µM (doses to about 154 µM), most hits filed as activators; also: nearly all actives have a fitted effect of over 60% in size
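Multi-concentration qHTS readout: loss of Rap1B-bound BODIPY-GDP fluorescence driven by 100 nM EPAC1 with excess GDP (50 uM), monitored kinetically at room temperature; agonist response expressed relative to 6.5 mM cAMP.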
EPAC2 agonist – agonists of human EPAC2 (RAPGEF4); Q8WZA2; EPAC2 activation, biochemical qHTS; response scale: 100% = 6.5 mM cAMP response; Potency, µM (doses to about 154 µM), most hits filed as activators; 360,000 tested, 0.079% active; AID 720711; also: nearly all actives have a fitted effect of over 50% in size
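qHTS, titration series. 100 nM EPAC2 / 250 nM Rap1B-BODIPY-GDP / 50 uM GDP; RT; ex 480/em 540 nm, 5-min reads to 30 min. Norm. to 6.5 mM cAMP = activation.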
EPAC1 antagonist – antagonists of human EPAC1; EPAC1 GEF assay, Rap1b-BODIPY-GDP exchange fluorescence; AID 720709; O95398; Potency, µM (series often up to 115 µM), usual class: inhibitors; 360,000 tested, 0.14% active; also: nearly all actives have a fitted effect of over 50% in size
EPAC2 antagonist – antagonists of human EPAC2 | AID 720708 | Potency, µM (doses to about 114 µM), usual class: inhibitors | EPAC2 GEF exchange of Rap1B-BODIPY-GDP, fluorescence | 360,000 tested, 0.18% active | Q8WZA2; also: nearly all actives have a fitted effect of over 45% in size
B2AR arrestin – recruits beta-arrestin to the human beta2-adrenergic receptor; P07550; beta-arrestin recruitment to beta2AR, cell-based reporter; Potency, µM (doses to about 46.1 µM), hits mostly activators; 330,000 tested, 0.02% active; also: nearly all actives have a fitted effect of over 65% in size
Target sequence (P07550 whole entry, looked up): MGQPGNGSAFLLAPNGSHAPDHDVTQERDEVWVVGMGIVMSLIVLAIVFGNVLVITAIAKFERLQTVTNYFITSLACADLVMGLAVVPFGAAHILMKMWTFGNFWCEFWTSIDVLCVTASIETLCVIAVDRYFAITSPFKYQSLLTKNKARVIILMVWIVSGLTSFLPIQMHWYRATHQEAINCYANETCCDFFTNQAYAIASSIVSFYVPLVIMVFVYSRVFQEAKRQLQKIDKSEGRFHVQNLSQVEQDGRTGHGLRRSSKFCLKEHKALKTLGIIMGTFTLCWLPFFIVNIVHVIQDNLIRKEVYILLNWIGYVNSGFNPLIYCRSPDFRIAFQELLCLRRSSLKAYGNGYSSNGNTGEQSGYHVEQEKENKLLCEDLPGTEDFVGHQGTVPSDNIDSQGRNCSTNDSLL
Numbers stand for hits; - = inactive; ? = inconclusive; . = not tested or not shown. Hits are enriched below; roughly 0.4% of the tested compounds scored in any of these assays. Calls follow the shape of the dose curve; as a rule, active = well fitted curve in the direction sought with a large enough effect; inconclusive = small, poorly fitted or top-dose-only effect, or another doubt; inactive = no such curve, though single readings can be large; an effect the other way counts as inactive or inconclusive.

SMILES	EPAC1 agonist	EPAC2 agonist	EPAC1 antagonist	EPAC2 antagonist	B2AR arrestin
COc1cccc(C(=O)N2CCC[C@H]2C(=O)N2CCC[C@H]2C(=O)N[C@H](C)c2ccccc2)c1	-	-	-	-	.
CCOC(=O)c1ccccc1-c1csc(NS(=O)(=O)c2ccc(Cl)cc2)n1	-	-	79µM	-	-
O=C(NCC(F)(F)F)c1ccc2sc([C@H]3C[C@H](O)[C@@H](CO)O3)nc2c1	-	-	-	-	.
Cc1cc(C(=O)c2cccs2)c(N)s1	-	-	-	-	-
Nc1c(C(=O)O)sc2nc3c(cc12)CCCC3	-	-	-	-	-
CCN(CC)c1ccc2cc(C=O)c(=O)oc2c1	100µM	100µM	-	-	.
COc1ccc(C=NNc2ccc(S(=O)(=O)Nc3ccccc3C(=O)O)cc2[N+](=O)[O-])c(OC)c1	-	-	50µM	-	-
CCN(CC)c1ccc2cc(NC(=O)CCC(=O)O)c(=O)oc2c1	?	-	-	-	-
CCN1CCc2c(sc(NC(=O)c3ccc(S(=O)(=O)N4CCCCCC4)cc3)c2C(=O)NC)C1	112µM	-	-	-	-
CCCC(=O)NC(c1ccc(C(C)C)cc1)c1ccc2cccnc2c1O (stereo unspecified)	-	-	-	-	-
CCC(=O)NC(c1ccc(C)cc1)c1ccc2cccnc2c1O (stereo unspecified)	-	-	-	16µM	-
NC(=O)c1cc2ccc(O)cc2oc1=NCc1ccccc1	-	100µM	-	-	-
CCN(CC)c1ccc2cc(C(N)=O)c(=N)oc2c1	89µM	89µM	-	-	-
Cc1cc(Oc2ccc(Br)cc2)nc(SCC(=O)c2ccccc2)n1	-	-	-	-	-
CC1CC1c1ccc(/C=C(\C#N)C(=O)Nc2ccc(Cl)cc2)o1 (stereo unspecified)	100µM	-	-	-	-
O/C=c1\ccc2cccc3nc(C(F)(F)F)nc1c23	89µM	?	-	-	-
N#Cc1ccc(OCC(=O)NCCCn2ccnc2)cc1	-	-	-	-	-
C=CCOc1ccc(C=NNc2ccc(S(=O)(=O)Nc3ccccc3C(=O)O)cc2[N+](=O)[O-])cc1OC	-	-	50µM	?	-
COC(=O)CSc1nc(C)cc(Oc2ccccc2)n1	-	-	50µM	-	-
COc1cc2nc(N3CCNCC3)nc(N)c2cc1OC	-	-	?	32µM	-
N#C/C(=C/c1ccc(N2CCCCC2)o1)C(=O)Nc1ccc(Cl)cc1	100µM	100µM	-	-	-
O=S1(=O)CC(N2CCN(CC3CC3)CC2)CN1Cc1ccc(F)cc1 (stereo unspecified)	-	-	-	-	.
CCOC(=O)[C@]12CCC=C1N(Cc1ccc(Cl)cc1Cl)C(=O)[C@H](CC(=O)NCCCN1CCCC1=O)C2	-	-	?	-	.
CC(=O)NC(c1ccccc1)c1cc(Cl)c2cccnc2c1O (stereo unspecified)	-	-	-	40µM	?
Cc1[nH]c(=O)nc(NN=Cc2ccc(Cl)cc2)c1C(=O)Nc1ccc(Cl)cc1	-	32µM	-	-	.
SMILES	EPAC1 agonist	EPAC2 agonist	EPAC1 antagonist	EPAC2 antagonist	B2AR arrestin
CNc1ncnc(NC)c1[N+](=O)[O-]	-	-	-	-	.
Cc1ccc(S(=O)(=O)N(C)CC(=O)NCC(c2ccco2)N(C)C)cc1 (stereo unspecified)	-	-	-	-	-
Cc1c(C)c(C)c(S(=O)(=O)NCCC(=O)N2CCN(Cc3ccc(C#N)cc3)CC2)c(C)c1C	-	-	-	-	-
CCN(CC)c1ccc2cc(C(=O)Nc3ccccn3)c(=O)oc2c1	-	100µM	-	-	-
C[C@H](CO)N1C[C@H](C)[C@@H](CN(C)C(=O)NC2CCCCC2)Oc2ncc(Br)cc2C1=O	-	-	-	-	.
CCN(CC)c1ccc2cc(C(N)=O)c(=O)oc2c1	-	-	-	-	-
CN1CCc2nc3sc(C(=O)C45CC6CC(CC(C6)C4)C5)c(N)c3cc2C1	-	?	-	50µM	-
CCCc1nc2ccc(Br)cn2c1Cc1ccccc1OC	-	-	-	-	.
COC(=O)c1cn(C(=O)OC)c2ccccc12	-	-	-	-	-
COc1cc(-c2c(-c3ccsc3)sc3ccccc23)cc(OC)c1OC	-	-	-	?	-
NC(=O)c1c(NC(=O)c2c(F)cccc2F)sc2c1CCN(Cc1ccccc1)C2	-	-	-	-	-
COc1ccccc1N1CC(C(=O)OCC(=O)Nc2c(C)cccc2C)CC1=O (stereo unspecified)	-	-	-	-	-
NC(=O)c1c(NC(=O)c2ccccc2)sc2c1CCN(Cc1ccccc1)C2	-	89µM	-	-	-
Nc1c(Cl)ncnc1N/N=C/c1ccc(O)cc1	-	-	?	28µM	-
CC1CC1c1ccc(/C=C(\C#N)C(=O)Nc2ccccc2Cl)o1 (stereo unspecified)	100µM	-	-	-	-
CCOC(=O)Cc1csc(NS(=O)(=O)c2ccccc2)n1	-	-	-	-	-
COc1ccc(N2C(=O)CS/C2=N\C(=S)Nc2ccccc2)cc1	-	-	-	-	5.6µM
CC(=O)c1cccc(S(=O)(=O)N2CCn3cccc3C2C)c1 (stereo unspecified)	-	-	-	-	-
Cc1ccc(NC(=O)COC(=O)Cn2c(C)csc2=O)c([N+](=O)[O-])c1	100µM	-	-	-	-
CC1CCCCN1C(=O)COC(=O)C1CCN(S(=O)(=O)c2ccc3c(c2)OCCO3)CC1 (stereo unspecified)	-	-	-	-	-
CC(=O)NC(c1ccc(Cl)cc1)c1ccc2cccnc2c1O (stereo unspecified)	-	-	-	20µM	.
CC(=O)C1=C(C)OC2(O)c3ccccc3C(=O)C12O (stereo unspecified)	-	-	79µM	-	-
Cc1cc(C)c(C(=O)c2cccs2)c(C)c1	-	-	-	28µM	.
CCN(CC)c1ccc2cc(-c3nnc(-c4ccncc4)o3)c(=O)oc2c1	-	100µM	-	-	-
O=C1NC[C@H](CCCCN2C[C@H](Cc3ccccc3)N(CCC3CCCCC3)C(=O)C2=O)N(CCc2ccc(O)cc2)C1=O	-	-	-	-	.
SMILES	EPAC1 agonist	EPAC2 agonist	EPAC1 antagonist	EPAC2 antagonist	B2AR arrestin
COC(=O)c1cn(C(=O)c2ccccc2Cl)c2ccccc12	-	-	-	28µM	-
COc1cc(-c2c(CCO)sc3ccccc23)cc(OC)c1OC	-	-	-	47µM	.
O=[N+]([O-])c1ccc(N2CCN(Cc3ccccc3)CC2)c2c1no[n+]2[O-]	-	-	-	-	.
CCOC(=O)c1sc(N2C(=O)C(O)=C(C(=O)c3ccco3)C2c2cccc([N+](=O)[O-])c2)nc1C (stereo unspecified)	-	-	22µM	-	-
CCN(CC)c1ccc2cc(C(C)=O)c(=O)oc2c1	?	?	-	-	-
CCN1CCc2c(sc(NC(=O)Nc3ccc(Cl)c(Cl)c3)c2C(N)=O)C1	100µM	100µM	?	?	-
